# The list is not random: actives were taken first. Their share in the collection is about 2.3%.
# POLK inh: DNA polymerase kappa (human) inhibition; AID 588579; purified Pol kappa, fluorescent DNA synthesis assay, 10 min; Q9UBT6; 0.53% of 400,000 active; Potency, µM (highest dose often 107 µM), hits mostly inhibitors
#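 10 nM Pol kappa preincubated 15 min at room temperature with compounds, then reaction started with substrate at 50 nM final. Fluorescence read kinetically at 0 and 10 min; buffer-only wells served as negative control.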
# POLB inh: DNA polymerase beta (human) inhibition; Pol beta primer extension/strand displacement, fluorescence kinetic; Potency, µM (series often up to 114 µM), actives largely listed as inhibitors; 1.3% of 340,000 active; AID 485314
#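 Homogeneous kinetic assay of primer extension and strand displacement by 10 nM Pol beta, preincubated 15 min at room temperature with compound before 50 nM substrate (final) was added. Read at 0 and 10 min; four-parameter Hill fit.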
# WRN helicase inh: inhibitors of human WRN helicase; Q14191; WRN helicase unwinding, fluorescent forked duplex, kinetic; Potency, µM (series often up to 114 µM), hits mostly inhibitors; 0.46% of 360,000 active; further: nearly all actives have a fitted effect of over 55% in size
#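 WRN at 20 nM final preincubated with compound 15 min at room temperature; reaction started with 100 nM fluorophore/quencher forked duplex oligonucleotide and 2 mM ATP final. Unwinding followed kinetically by red fluorescence (ex 525, em 598 nm).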
# POLI inh: blocks human DNA polymerase iota activity; Pol iota fluorescent replication assay, 10 min; Potency, µM (series often up to 115 µM), usual class: inhibitors; Q9UNA4; 1% of 390,000 active; AID 588590
# Target sequence (Q9UNA4 whole entry, looked up): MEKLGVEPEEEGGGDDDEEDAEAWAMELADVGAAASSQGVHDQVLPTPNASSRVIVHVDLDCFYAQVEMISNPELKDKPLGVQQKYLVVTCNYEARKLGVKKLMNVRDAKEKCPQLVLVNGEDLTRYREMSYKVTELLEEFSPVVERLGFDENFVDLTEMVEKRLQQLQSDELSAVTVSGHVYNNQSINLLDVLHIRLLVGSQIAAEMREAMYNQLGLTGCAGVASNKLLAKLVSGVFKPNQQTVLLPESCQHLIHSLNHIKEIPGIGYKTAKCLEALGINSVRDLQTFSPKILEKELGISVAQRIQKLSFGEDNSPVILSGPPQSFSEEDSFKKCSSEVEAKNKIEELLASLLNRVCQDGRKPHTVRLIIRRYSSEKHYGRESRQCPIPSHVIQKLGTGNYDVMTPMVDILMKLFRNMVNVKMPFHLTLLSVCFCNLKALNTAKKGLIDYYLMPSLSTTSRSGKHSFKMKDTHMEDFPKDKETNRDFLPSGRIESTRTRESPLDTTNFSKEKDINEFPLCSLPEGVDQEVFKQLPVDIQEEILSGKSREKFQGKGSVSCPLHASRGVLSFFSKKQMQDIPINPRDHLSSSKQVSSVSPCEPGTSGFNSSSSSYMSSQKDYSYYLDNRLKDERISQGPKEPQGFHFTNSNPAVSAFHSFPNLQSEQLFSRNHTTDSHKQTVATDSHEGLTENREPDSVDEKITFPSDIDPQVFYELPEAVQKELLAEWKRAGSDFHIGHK
#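 Pol iota at 10 nM preincubated 15 min with compounds at room temperature; reaction started with fluorescent substrate, 50 nM final. Fluorescence read kinetically at 0 and 10 min; buffer-only wells as negative control.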
# POLH inh: blocks human DNA polymerase eta activity; recombinant Pol eta, fluorescent DNA replication assay; Potency, µM (doses to about 114 µM), most hits filed as inhibitors; 1.2% of 390,000 active; AID 588591
#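 Pol eta at 10 nM preincubated with compounds 15 min at room temperature; reaction started with fluorescent substrate (50 nM final) and read kinetically at 0 and 10 min.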
# Hits are given with their value; – = inactive; ? = inconclusive; · = no result given; [ ] = another dose, or the depositor's remark. The call rests on the fitted dose curve; in most records, active means well fitted curve in the direction sought with a large enough effect; inconclusive means small, poorly fitted or top-dose-only effect, or another doubt; inactive means no such curve, though single readings can be large; an effect the other way counts as inactive or inconclusive.
SMILES,POLK inh,POLB inh,WRN helicase inh,POLI inh,POLH inh
O=c1cc(COc2ncnc3c(Cl)cc(Cl)cc23)nc2sccn12,–,?,–,?,–
Nc1nc(NCc2cccc(Cl)c2)c2[nH]cnc2n1,–,·,·,–,·
CCOc1ccc2nc(Cl)c(C3CC(c4ccc(C)cc4)=NN3C(=O)CCCC(=O)O)cc2c1 (centres undefined),–,22µM,·,–,?
CCS(=O)(=O)N1Cc2ccccc2CC1C(=O)Nc1nnc(SCc2ccc(C#N)cc2)s1 (centres undefined),?,10µM,?,?,?
Cc1cc(C)c(N(Cc2ccccc2)S(=O)(=O)c2ccc(OCCNC(=O)c3cc4ccccc4o3)cc2)c(C(=O)NO)c1,–,·,·,·,·
CC1(C)SC2C(N3C(=O)C(c4ccccc4)NC3(C)C)C(=O)N2C1C(=O)O (centres undefined),7.1µM,·,·,·,·
O=c1cc(CSc2nnnn2-c2ccccc2)[nH]c2[nH]n(-c3ccccc3)c(=O)c12,40µM,–,–,?,–
Cc1ccc(S(=O)(=O)Nc2nc3n(n2)C(c2ccc(F)cc2)C=C(c2ccccc2)N3)cc1 (centres undefined),–,–,·,–,?
O=C(O)c1ccc(CSc2nc(-c3ccccc3)cc(C(F)(F)F)n2)cc1,–,–,?,–,–
O=C(/C=C/c1ccc([N+](=O)[O-])cc1)c1ccco1,–,–,–,?,–
COc1cc(NC(=O)CN2C(=O)c3ccccc3C2=O)c(C(=O)O)cc1OC,?,–,–,89µM,–
O=C(CSc1nc(-c2ccccc2)no1)N1CCN(c2ccccc2F)CC1,–,–,·,89µM,–
Cc1cc(O)c(C(C)C)cc1N=Cc1ccccc1O,–,–,–,20µM,–
N#CC(C#N)=C1C=CC=CN1/C(=C\c1ccccc1Cl)C(=O)c1ccccc1,–,–,50µM,–,–
CCc1ccc(OCC(=O)Nc2ccc(-c3nc4ccccc4o3)c(O)c2)cc1,–,2.2µM,–,–,?
CC(=O)N[C@H]1CSSC[C@@H](C(=O)N2CCC[C@H]2C(=O)N2CCC[C@H]2C(=O)N[C@@H](CCCCN)C(=O)N[C@@H](CC(=O)O)C(N)=O)NC(=O)CNC(=O)[C@H](Cc2c[nH]c3ccccc23)NC(=O)[C@H](CCCNC(=N)N)NC(=O)[C@@H](Cc2ccc3ccccc3c2)NC(=O)[C@H](Cc2cnc[nH]2)NC(=O)[C@H](CCC(=O)O)NC1=O,–,·,·,·,·
O=C1CCN(S(=O)(=O)c2ccccc2)C2CCCCC12 (centres undefined),–,–,–,?,–
COc1ccc(/C=N/Nc2nn3cnnc3c3ccccc23)cc1,–,1.8µM,?,–,?
Cc1cc(C)nc(N/N=C/c2sccc2C)n1,–,–,–,–,–
Cc1ccc(S(=O)(=O)n2ccc3c(OCCOCCSCC(NC(=O)OC(C)(C)C)C(=O)O)cccc32)cc1 (centres undefined),?,71µM,–,28µM,?
Cc1cc(C)cc(NS(=O)(=O)c2ccc3[nH]cc(C(=O)NCc4ccco4)c(=O)c3c2)c1,–,?,–,–,?
O=C(OC1Cc2c(O)cc(O)cc2OC1c1cc(O)c(O)c(O)c1-c1c(C2Oc3cc(O)cc(O)c3CC2O)cc(O)c(O)c1O)c1cc(O)c(O)c(O)c1 (centres undefined),0.79µM,·,·,·,·
Cc1ccc(NC(=O)c2cc(-c3ccco3)nc3ccccc23)cc1S(=O)(=O)N1CCOCC1,–,14.1µM,?,15.8µM,?
CCCCNC(=O)CSc1nc2ccccc2c(=O)n1CCNC(C)=O,–,–,–,–,–
Cc1cccc(CCNC(=O)c2cc3c(s2)-c2c(C)cccc2OC3)c1,–,?,·,–,–
SMILES,POLK inh,POLB inh,WRN helicase inh,POLI inh,POLH inh
CCOc1ccc(OCC)c(NC(=O)CCC(=O)N2CCOc3ccccc32)c1,–,–,·,–,–
Cc1cc(/C=C2/SC(=O)NC2=O)c(C)n1-c1ccc(N2CCOCC2)cc1,–,–,–,?,–
Cn1c(=O)c2nc3ccc(NC(=O)C(F)(F)F)cc3nc2n(C)c1=O,–,–,·,–,–
O=C1CSC(=S)N1/N=C/c1cc(Br)c(O)c(Br)c1,16µM,20µM,20µM,14µM,11µM
O=C(C[n+]1cccc2cccc(O)c21)c1ccccc1,–,·,·,–,·
O=C(Nc1cccc(-c2cscn2)c1)C1CCN(Cc2ccc(CO)o2)CC1,?,–,–[11.6 µM],50µM,–
NC(=O)[C@@H]1CCCNc2c(I)cc([N+](=O)[O-])cc2C(=O)N[C@@H](CCC(=O)O)C(=O)N[C@@H](CO)C(=O)N1,–,–,–,–,–
CC(=O)Nc1scc(C)c1-c1nc2ccccc2s1,–,?,–,–,–
O=C(N/N=C/c1cccnc1)c1ccc(O)cc1,–,–,–,–,–
Oc1ccc(-c2csc(Nc3ncccn3)n2)cc1O,–,?,?,32µM,–
O=C(O)c1cccc(N/N=C/c2cccs2)c1,–,–,–,–,?
CCCOc1ccc(/C(O)=C2/C(=O)C(=O)N(CCCN3CCOCC3)C2c2ccncc2)cc1 (centres undefined),·,13µM,·,·,·
O=C(NNC(=O)c1cc2cc3ccccc3nc2s1)c1ccc(F)cc1,–,0.316µM,–,?,?
Nc1ccc2cccnc2c1,–,·,·,–,·
CCCc1nn2c(=O)cc(COC(=O)c3cccc(NC(=O)c4cccs4)c3)nc2s1,–,3.5µM,·,?,–
O=C(/C=C/c1ccco1)NCCc1ccc(F)cc1,–,25µM,–,20µM,?
O=C(O)c1ccc(Cn2ccc3ccccc32)o1,–,?,–,–,45µM
Cc1cc(C(=O)OCC(=O)Nc2cc(S(=O)(=O)N(C)C)ccc2C)c2ccccc2n1,–,–,–,–,–
COc1ccc(-n2nnnc2SCC(=O)NC2CC2)cc1,–,·,–,–,89µM
Cc1cc(C)cc(NC2=C(N)C(=O)c3ccccc3C2=O)c1,–,–,–,7.9µM,–
COc1ccc(CCC(=O)O)cc1,–,·,·,–,·
CN(C)/C=C1/Sc2ccccc2C1=O,–,–,–,–,–
O=C(c1ccc([N+](=O)[O-])cc1)N1CCN(C(=O)c2ccco2)CC1,–,–,–,–,–
CC(C)(C)c1ccc(C(=O)N/C(=C\c2cccc([N+](=O)[O-])c2)C(=O)Nc2cccc(C(=O)O)c2)cc1,–,?,?,–,22µM
CSc1cccc(NC(=O)C2CCCN(C(=O)c3cnn(-c4ccc(F)cc4)c3-n3cccc3)C2)c1 (centres undefined),–,–,·,–,–
SMILES,POLK inh,POLB inh,WRN helicase inh,POLI inh,POLH inh
COCC(=O)Nc1cc(Sc2ccccc2)ccc1N=C(NC(=O)OC)NC(=O)OC,–[19.4 µM],·,·,·,·
O=[N+]([O-])c1ccc(Sc2cccc[n+]2[O-])c2nonc12,32µM,20µM,16µM,3.5µM,4.5µM
Cc1ccccc1NC(=O)Cn1c(O)c(N=NC(=O)c2ccccc2O)c2ccccc21,?,10µM,–,?,?
CC1(NC(=O)CC[N+](C)(C)CCO)CS(=O)(=O)CC1S(=O)(=O)[O-] (centres undefined),·,2µM,·,·,·
CCOc1ccccc1-n1c(C)cc(C=O)c1C,–,–,–,–,–
CCN(CC)/[N+]([O-])=N/OCOC(=O)C(C)c1ccc(CC(C)C)cc1 (centres undefined),–,·,·,–,·

# Bioassay records as filed in PubChem.
